Source: PubChem BioAssay (EPA / NIEHS)
Activity calls are given as the source filed them. The calls were made as follows: active = hit-call score of the fitted dose curve at least 0.9, where 1 is the maximum; inactive = score below 0.9.

Key:
Conditions in all cases: mRNA level, 48 h; actives raise or lower the signal
[1] = read-out: Forkhead box O1 (FOXO1), FOXO1 (gene 2308); experiment: LTEA_HepaRG_FOXO1: Life Technologies and Expression Analysis (LTEA) Assay for Forkhead box O1 (FOXO1) using HepaRG (AID 2283456)
In short: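 Differentiated HepaRG cells, in serum-free induction medium with 0.5% DMSO, exposed 48 h in duplicate to 8-point half-log series from 100 uM. FOXO1 mRNA measured by TaqMan qRT-PCR, normalized to ACTB, GAPDH, POLR2A; bidirectional fit versus DMSO.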

[2] = read-out: growth arrest and DNA damage 45 (GADD45A), GADD45A (gene 1647); experiment: LTEA_HepaRG_GADD45A: Life Technologies and Expression Analysis (LTEA) Assay for growth arrest and DNA damage 45 (GADD45A) using HepaRG (AID 2283458)
In short: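 Cells plated and cultured 48 h, switched to serum-free induction medium, then dosed for 48 h (100 uM top, half-log dilutions, 0.5% DMSO). RNA was isolated and transcript measured by Fluidigm qRT-PCR.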

[3] = read-out: Forkhead box O3 (FOXO3), FOXO3 (gene 2309); experiment: LTEA_HepaRG_FOXO3: Life Technologies and Expression Analysis (LTEA) Assay for Forkhead box O3 (FOXO3) using HepaRG (AID 2283459)
In short: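 Differentiated human HepaRG cells, 48 h post-plating, exposed in duplicate for 48 h in serum-free induction medium; 8-point half-log series from 100 uM in 0.5% DMSO. FOXO3 mRNA by TaqMan qRT-PCR, normalized to ACTB/GAPDH/POLR2A; bidirectional fit versus DMSO.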

[4] = read-out: ABC Transporter (ABCB1), ABCB1 (gene 5243); experiment: LTEA_HepaRG_ABCB1: Life Technologies and Expression Analysis (LTEA) Assay for ABC Transporter (ABCB1) using HepaRG (AID 2283460)
In short: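 HepaRG cells exposed in duplicate for 48 h in serum-free induction medium to eight half-log concentrations up to 100 uM in 0.5% DMSO. ABCB1 mRNA quantified by qRT-PCR, normalised to ACTB, GAPDH and POLR2A; fitted bidirectionally versus DMSO.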

[5] = read-out: growth arrest and DNA damage 45 (GADD45B), GADD45B (gene 4616); experiment: LTEA_HepaRG_GADD45B: Life Technologies and Expression Analysis (LTEA) Assay for growth arrest and DNA damage 45 (GADD45B) using HepaRG (AID 2283461)
In short: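 Differentiated human HepaRG cells in serum-free induction medium exposed 48 h in duplicate to eight concentrations, top 100 uM, half-log steps, 0.5% DMSO. GADD45B mRNA by TaqMan qRT-PCR, normalized to ACTB, GAPDH, POLR2A; bidirectional fit versus DMSO.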

[6] = read-out: ABC Transporter (ABCC3), ABCC3 (gene 8714); experiment: LTEA_HepaRG_ABCC3: Life Technologies and Expression Analysis (LTEA) Assay for ABC Transporter (ABCC3) using HepaRG (AID 2283462)
In short: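 Differentiated human HepaRG cells exposed 48 h in serum-free induction medium, 0.5% DMSO vehicle, 8-point half-log series to 100 uM in duplicate. ABCC3 mRNA by qRT-PCR, normalised to ACTB, GAPDH, POLR2A; bidirectional fit vs DMSO.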

[7] = read-out: ABC Transporter (ABCB11), ABCB11 (gene 8647); experiment: LTEA_HepaRG_ABCB11: Life Technologies and Expression Analysis (LTEA) Assay for ABC Transporter (ABCB11) using HepaRG (AID 2283463)
In short: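 Differentiated human HepaRG cells in serum-free induction medium, dosed in duplicate for 48 h. Eight-point half-log series from 100 uM in 0.5% DMSO; ABCB11 mRNA by qRT-PCR, normalized to ACTB, GAPDH, POLR2A, fitted bidirectionally versus DMSO.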

[8] = read-out: ABC Transporter (ABCC2), ABCC2 (gene 1244); experiment: LTEA_HepaRG_ABCC2: Life Technologies and Expression Analysis (LTEA) Assay for ABC Transporter (ABCC2) using HepaRG (AID 2283464)
In short: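 Differentiated HepaRG cells in serum-free induction medium exposed 48 h to eight half-log concentrations up to 100 uM, 0.5% DMSO, in duplicate. ABCC2 mRNA measured by qRT-PCR (TaqMan, Fluidigm), normalized to ACTB, GAPDH and POLR2A. Fitted in both directions against DMSO.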

[9] = read-out: Broad substrate specificity ATP-binding cassette transporter ABCG2 (Homo sapiens) (UniProt Q9UNQ0); experiment: LTEA_HepaRG_ABCG2: Life Technologies and Expression Analysis (LTEA) Assay for ABC Transporter (ABCG2) using HepaRG (AID 2283465)
In short: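 Differentiated HepaRG cells were exposed for 48 h in serum-free induction medium to 8 half-log concentrations, top 100 uM, in 0.5% DMSO. ABCG2 mRNA was measured by qRT-PCR, normalized to ACTB, GAPDH and POLR2A, with bidirectional fitting versus DMSO.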

[10] = read-out: ATP-citrate lyase (ACLY), ACLY (gene 47); experiment: LTEA_HepaRG_ACLY: Life Technologies and Expression Analysis (LTEA) Assay for ATP-citrate lyase (ACLY) using HepaRG (AID 2283466)
In short: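 Differentiated HepaRG cells exposed 48 h in serum-free induction medium to eight half-log concentrations up to 100 uM in 0.5% DMSO, duplicates. Transcript measured by Fluidigm TaqMan qRT-PCR, normalized to ACTB, GAPDH, POLR2A; bidirectional fit versus DMSO.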

[11] = read-out: Peroxisomal acyl-coenzyme A oxidase 1 (ACOX1) gene, ACOX1 (gene 51); experiment: LTEA_HepaRG_ACOX1: Life Technologies and Expression Analysis (LTEA) Assay for Peroxisomal acyl-coenzyme A oxidase 1 (ACOX1) gene using HepaRG (AID 2283467)
In short: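 HepaRG cells, plated 48 h then switched to serum-free induction medium, were exposed in duplicate for 48 h to 8-point half-log concentrations up to 100 uM in 0.5% DMSO. ACOX1 mRNA was measured by qRT-PCR, normalized to ACTB/GAPDH/POLR2A, and fitted bidirectionally versus DMSO.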

[12] = read-out: Alkaline Phosphatase, Placental (ALPP) gene, ALPP (gene 250); experiment: LTEA_HepaRG_ALPP: Life Technologies and Expression Analysis (LTEA) Assay for Alkaline Phosphatase, Placental (ALPP) gene using HepaRG (AID 2283468)
In short: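 HepaRG cells plated 48 h, then exposed in duplicate for 48 h in serum-free induction medium to 8-point half-log series from 100 uM in 0.5% DMSO. ALPP mRNA by TaqMan qRT-PCR, normalized to ACTB/GAPDH/POLR2A; bidirectional fit versus DMSO.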

[13] = read-out: Bcl-2 (BAD) gene, BAD (gene 572); experiment: LTEA_HepaRG_BAD: Life Technologies and Expression Analysis (LTEA) Assay for Bcl-2 (BAD) gene using HepaRG (AID 2283469)
In short: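 Differentiated HepaRG cells were exposed in duplicate in 0.5% DMSO for 48 h to eight-point half-log concentrations up to 100 uM. BAD mRNA was measured by Fluidigm TaqMan qRT-PCR, normalized to ACTB, GAPDH and POLR2A, and fitted bidirectionally against DMSO.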

[14] = read-out: Bcl-2 (BAX) gene, BAX (gene 581); experiment: LTEA_HepaRG_BAX: Life Technologies and Expression Analysis (LTEA) Assay for Bcl-2 (BAX) gene using HepaRG (AID 2283470)
In short: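 HepaRG (human liver), 48 h exposure, duplicate wells. 8-pt curve, half-log from 100 uM, 0.5% DMSO. BAX transcript by TaqMan qRT-PCR; ACTB/GAPDH/POLR2A normalization; gain or loss vs DMSO baseline.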

[15] = read-out: adenosine kinase (ADK) gene, ADK (gene 132); experiment: LTEA_HepaRG_ADK: Life Technologies and Expression Analysis (LTEA) Assay for adenosine kinase (ADK) gene using HepaRG (AID 2283471)
In short: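 ADK expression quantified by qRT-PCR, normalised to three housekeeping genes, after 48 h exposure of HepaRG cells to eight concentrations (top 100 uM, half-log steps, duplicate, 0.5% DMSO). Up- or down-regulation fitted relative to vehicle.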

[16] = read-out: Alpha-fetoprotein (AFP) gene, AFP (gene 174); experiment: LTEA_HepaRG_AFP: Life Technologies and Expression Analysis (LTEA) Assay for Alpha-fetoprotein (AFP) gene using HepaRG (AID 2283472)
In short: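 HepaRG, single lot; 48 h post-plating -> serum-free induction medium; cpd 8-pt, 100 uM top, half-log, 0.5% DMSO, duplicate, 48 h. RNA -> qRT-PCR AFP, norm ACTB/GAPDH/POLR2A. Bidirectional fit vs DMSO.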

BCL2L11 (gene 10018) = experiment: LTEA_HepaRG_BCL2L11: Life Technologies and Expression Analysis (LTEA) Assay for Bcl-2 (BCL2L11) gene using HepaRG (AID 2283473)
In short: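 Differentiated human HepaRG cells were exposed 48 h in serum-free induction medium to eight half-log concentrations up to 100 uM in 0.5% DMSO, in duplicate. BCL2L11 mRNA was quantified by TaqMan qRT-PCR, normalized to ACTB, GAPDH and POLR2A; induction or repression fitted versus DMSO.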

[17] = read-out: Apolipoprotein A-V (APOA5) gene, APOA5 (gene 116519); experiment: LTEA_HepaRG_APOA5: Life Technologies and Expression Analysis (LTEA) Assay for Apolipoprotein A-V (APOA5) gene using HepaRG (AID 2283474)
In short: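 Differentiated HepaRG cells in serum-free induction medium, exposed 48 h in duplicate to eight half-log concentrations topping at 100 uM (0.5% DMSO). APOA5 mRNA by Fluidigm TaqMan qRT-PCR, normalized to ACTB, GAPDH and POLR2A; bidirectional fit versus DMSO.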

[18] = read-out: Apoptosis regulator Bcl-2 (Homo sapiens) (UniProt P10415); experiment: LTEA_HepaRG_BCL2: Life Technologies and Expression Analysis (LTEA) Assay for Bcl-2 gene using HepaRG (AID 2283475)
In short: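 HepaRG, plated 48 h then switched to serum-free induction medium; dosed 48 h, 8 conc. (max 100 uM, half-log steps), duplicate, 0.5% DMSO. Lysis in RLT, RNA isolated, TaqMan qRT-PCR for BCL2; ACTB/GAPDH/POLR2A normalisation; bidirectional fit vs DMSO.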

Measured: outcome

Chain of Apoptosis regulator Bcl-2 (Homo sapiens) (P10415 whole entry, looked up): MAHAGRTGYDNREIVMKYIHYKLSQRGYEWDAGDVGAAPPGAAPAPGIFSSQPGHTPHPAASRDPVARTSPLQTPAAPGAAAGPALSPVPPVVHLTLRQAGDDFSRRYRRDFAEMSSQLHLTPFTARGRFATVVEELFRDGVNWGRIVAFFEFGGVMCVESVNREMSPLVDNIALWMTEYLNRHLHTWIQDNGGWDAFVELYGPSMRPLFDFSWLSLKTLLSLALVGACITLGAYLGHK
Chain of Broad substrate specificity ATP-binding cassette transporter ABCG2 (Homo sapiens) (Q9UNQ0 whole entry, looked up): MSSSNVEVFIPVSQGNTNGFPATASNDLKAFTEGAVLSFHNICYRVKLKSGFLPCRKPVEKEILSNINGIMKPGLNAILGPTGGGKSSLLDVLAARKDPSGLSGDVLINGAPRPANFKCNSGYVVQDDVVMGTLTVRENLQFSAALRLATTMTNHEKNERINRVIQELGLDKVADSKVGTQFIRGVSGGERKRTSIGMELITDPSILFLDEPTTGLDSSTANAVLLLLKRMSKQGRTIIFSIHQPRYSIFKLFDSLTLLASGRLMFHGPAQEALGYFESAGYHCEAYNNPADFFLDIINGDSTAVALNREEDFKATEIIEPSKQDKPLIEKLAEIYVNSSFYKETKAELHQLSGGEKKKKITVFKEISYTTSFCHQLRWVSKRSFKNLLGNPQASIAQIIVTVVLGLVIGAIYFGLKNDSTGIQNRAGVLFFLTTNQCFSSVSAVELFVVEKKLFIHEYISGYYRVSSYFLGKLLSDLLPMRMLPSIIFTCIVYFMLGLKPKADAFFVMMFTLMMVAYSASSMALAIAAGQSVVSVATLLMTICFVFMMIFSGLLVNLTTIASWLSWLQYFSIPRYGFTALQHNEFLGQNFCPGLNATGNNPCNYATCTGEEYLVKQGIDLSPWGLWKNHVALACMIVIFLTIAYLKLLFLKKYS

Cn1cnc2c1c(=O)[nH]c(=O)n2C
inactive: [1] | [2] | [3] | [4] | [5] | [6] | [7] | [8] | [9] | [10] | [11] | [12] | [13] | [14] | [15] | [16] | BCL2L11 (gene 10018) | [17] | [18]
